Assays:
Test in all cases: DAPPL (digital affinity profiling via proximity ligation, sequencing); 10 mM Tris-HCl pH 7.5, 50 mM NaCl, 1 mM DTT, 4% glycerol, room temperature, 30 min; GST-TFs on glutathione beads, 16-mer random dsDNA library, 0.1% formaldehyde crosslink after washing; high values mean tight binding
FEV = biological target: T1, FEV (Homo sapiens, UniProt Q99581 1-238); conditions: protein: recombinant; tags: N-terminal GST; dsDNA, one strand shown
T1 sequence: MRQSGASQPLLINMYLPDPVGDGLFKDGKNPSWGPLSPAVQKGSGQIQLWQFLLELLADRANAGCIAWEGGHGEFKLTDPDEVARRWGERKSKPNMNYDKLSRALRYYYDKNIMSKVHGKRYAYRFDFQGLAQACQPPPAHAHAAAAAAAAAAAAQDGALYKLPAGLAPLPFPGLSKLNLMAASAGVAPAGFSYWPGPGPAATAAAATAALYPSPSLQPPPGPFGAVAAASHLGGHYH
Procedure, shortened: (§1)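 Sequencing on an Illumina NextSeq500 followed washing, crosslinking with 0.1% formaldehyde, proximity ligation (BsaI/T4 ligase, 1 h, 37 °C) and PCR amplification of pools that had been incubated for 30 min at room temperature with 200 nmole of a random double-stranded 16-mer DNA library in Tris/NaCl/DTT/glycerol buffer. Each pool held DNA-barcoded human transcription factors, expressed in yeast as GST fusions and captured on glutathione beads, plus a tag-only sample. Binding signal is a hexamer's read frequency for a factor divided by its frequency in the tag-only sample.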

ETV5 = ETV5 (Homo sapiens, UniProt P41161 1-510); conditions: protein: recombinant; tags: N-terminal GST; dsDNA, one strand shown
ETV5, sequence (P41161 whole entry): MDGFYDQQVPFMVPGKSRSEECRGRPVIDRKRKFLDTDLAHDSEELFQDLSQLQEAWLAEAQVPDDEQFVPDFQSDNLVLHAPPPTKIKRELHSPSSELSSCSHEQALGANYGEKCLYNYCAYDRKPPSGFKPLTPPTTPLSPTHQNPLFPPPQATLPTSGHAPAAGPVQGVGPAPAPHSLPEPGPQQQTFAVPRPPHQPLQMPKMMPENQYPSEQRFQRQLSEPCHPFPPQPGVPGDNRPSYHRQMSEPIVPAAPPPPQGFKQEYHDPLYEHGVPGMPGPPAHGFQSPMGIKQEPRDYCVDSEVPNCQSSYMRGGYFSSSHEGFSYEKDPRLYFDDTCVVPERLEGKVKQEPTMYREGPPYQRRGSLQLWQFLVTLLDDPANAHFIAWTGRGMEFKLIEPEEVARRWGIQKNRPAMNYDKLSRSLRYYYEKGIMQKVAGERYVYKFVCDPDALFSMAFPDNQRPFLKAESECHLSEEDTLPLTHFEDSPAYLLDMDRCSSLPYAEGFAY
Procedure, shortened: as §1

HSF1 = HSF1 (Homo sapiens, UniProt Q00613 1-529); conditions: protein: recombinant; tags: N-terminal GST; chain copies: 3; dsDNA, one strand shown
HSF1, sequence (Q00613 whole entry): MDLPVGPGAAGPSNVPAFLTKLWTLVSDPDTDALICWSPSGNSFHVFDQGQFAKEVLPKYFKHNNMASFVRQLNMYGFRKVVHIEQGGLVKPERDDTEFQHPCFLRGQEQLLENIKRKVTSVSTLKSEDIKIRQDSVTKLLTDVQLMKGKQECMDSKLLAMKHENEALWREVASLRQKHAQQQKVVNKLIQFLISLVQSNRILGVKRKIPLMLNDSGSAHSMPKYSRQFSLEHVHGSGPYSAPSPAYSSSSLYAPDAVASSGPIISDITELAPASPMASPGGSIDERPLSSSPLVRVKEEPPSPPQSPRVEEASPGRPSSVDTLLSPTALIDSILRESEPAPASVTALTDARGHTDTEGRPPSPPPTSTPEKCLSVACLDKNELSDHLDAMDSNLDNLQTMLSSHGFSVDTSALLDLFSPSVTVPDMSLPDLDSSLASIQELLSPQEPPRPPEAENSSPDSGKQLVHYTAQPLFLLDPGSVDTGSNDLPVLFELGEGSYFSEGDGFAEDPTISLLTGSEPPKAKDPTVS
Procedure, shortened: as §1

SPIC = biological target: T2, SPIC (Homo sapiens, UniProt Q8N5J4 1-248); conditions: protein: recombinant; tags: N-terminal GST; dsDNA, one strand shown
T2 sequence: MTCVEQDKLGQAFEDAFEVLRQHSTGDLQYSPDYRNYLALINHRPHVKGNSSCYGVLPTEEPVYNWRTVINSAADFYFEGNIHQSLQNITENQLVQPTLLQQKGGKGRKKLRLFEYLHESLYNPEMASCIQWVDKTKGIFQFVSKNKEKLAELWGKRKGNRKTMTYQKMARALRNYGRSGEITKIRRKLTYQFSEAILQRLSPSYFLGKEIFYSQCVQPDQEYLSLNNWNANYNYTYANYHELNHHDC
Procedure, shortened: as §1

ELF4 = ELF4 (Homo sapiens, UniProt Q99607 1-663); conditions: protein: recombinant; tags: N-terminal GST; dsDNA, one strand shown
ELF4, sequence (Q99607 whole entry): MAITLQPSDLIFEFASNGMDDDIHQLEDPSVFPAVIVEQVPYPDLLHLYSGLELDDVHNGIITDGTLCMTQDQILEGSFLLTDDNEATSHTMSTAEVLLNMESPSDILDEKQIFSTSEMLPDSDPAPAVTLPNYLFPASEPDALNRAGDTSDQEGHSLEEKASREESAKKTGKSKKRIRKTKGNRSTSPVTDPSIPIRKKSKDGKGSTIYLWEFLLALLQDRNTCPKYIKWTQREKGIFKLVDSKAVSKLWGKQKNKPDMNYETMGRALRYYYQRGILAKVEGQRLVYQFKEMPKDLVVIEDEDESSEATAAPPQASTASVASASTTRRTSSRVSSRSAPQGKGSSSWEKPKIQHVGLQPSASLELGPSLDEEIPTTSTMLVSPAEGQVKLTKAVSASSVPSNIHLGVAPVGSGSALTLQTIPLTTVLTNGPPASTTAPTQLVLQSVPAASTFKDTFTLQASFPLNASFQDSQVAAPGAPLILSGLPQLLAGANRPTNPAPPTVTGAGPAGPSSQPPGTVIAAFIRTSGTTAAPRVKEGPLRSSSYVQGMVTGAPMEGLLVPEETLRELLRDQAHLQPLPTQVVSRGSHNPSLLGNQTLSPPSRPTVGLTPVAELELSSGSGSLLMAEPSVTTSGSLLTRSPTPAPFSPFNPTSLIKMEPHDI
Procedure, shortened: as §1

ELK4 = biological target: T3, ELK4 (Homo sapiens, UniProt P28324-2 1-405); conditions: protein: recombinant; tags: N-terminal GST; dsDNA, one strand shown
T3 sequence: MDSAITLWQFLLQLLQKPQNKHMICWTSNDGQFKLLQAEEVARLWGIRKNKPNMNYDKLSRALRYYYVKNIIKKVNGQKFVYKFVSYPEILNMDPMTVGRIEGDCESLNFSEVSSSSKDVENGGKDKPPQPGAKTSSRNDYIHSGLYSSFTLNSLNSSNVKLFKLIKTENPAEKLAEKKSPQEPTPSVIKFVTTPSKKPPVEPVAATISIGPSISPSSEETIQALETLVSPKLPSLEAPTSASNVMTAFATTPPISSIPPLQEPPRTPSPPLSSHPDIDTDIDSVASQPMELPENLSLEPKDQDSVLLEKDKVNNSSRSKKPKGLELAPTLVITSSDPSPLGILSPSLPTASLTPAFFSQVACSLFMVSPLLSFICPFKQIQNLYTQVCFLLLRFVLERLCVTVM
Procedure, shortened: as §1

ETV2 = biological target: T4, ETV2 (Homo sapiens, UniProt O00321 1-342); conditions: protein: recombinant; tags: N-terminal GST; dsDNA, one strand shown
T4 sequence: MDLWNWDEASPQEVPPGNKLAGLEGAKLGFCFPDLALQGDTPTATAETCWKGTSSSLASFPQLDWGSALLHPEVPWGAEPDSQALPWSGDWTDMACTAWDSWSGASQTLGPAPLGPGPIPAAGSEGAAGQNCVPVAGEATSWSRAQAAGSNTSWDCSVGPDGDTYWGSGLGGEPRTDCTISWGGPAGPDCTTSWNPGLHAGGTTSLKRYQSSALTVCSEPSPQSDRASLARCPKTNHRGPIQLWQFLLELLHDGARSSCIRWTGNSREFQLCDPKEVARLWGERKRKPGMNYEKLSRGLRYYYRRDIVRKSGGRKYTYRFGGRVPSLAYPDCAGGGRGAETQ
Procedure, shortened: as §1

ELF3 = biological target: T5, ELF3 (Homo sapiens, UniProt P78545 1-371); conditions: protein: recombinant; tags: N-terminal GST; dsDNA, one strand shown
T5 sequence: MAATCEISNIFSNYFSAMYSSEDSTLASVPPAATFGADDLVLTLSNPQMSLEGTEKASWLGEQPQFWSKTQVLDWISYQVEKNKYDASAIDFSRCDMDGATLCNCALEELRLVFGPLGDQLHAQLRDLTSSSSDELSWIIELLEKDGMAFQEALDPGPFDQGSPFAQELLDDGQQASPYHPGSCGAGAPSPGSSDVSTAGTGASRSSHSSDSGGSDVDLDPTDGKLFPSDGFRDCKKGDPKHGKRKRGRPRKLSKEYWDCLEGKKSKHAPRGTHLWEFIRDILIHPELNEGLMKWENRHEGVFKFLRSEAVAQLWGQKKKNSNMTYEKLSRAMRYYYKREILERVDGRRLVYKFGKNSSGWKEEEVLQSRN
Procedure, shortened: as §1

ETV1 = ETV1 (Homo sapiens, UniProt P50549 1-477); conditions: protein: recombinant; tags: N-terminal GST; dsDNA, one strand shown
ETV1, sequence (P50549 whole entry): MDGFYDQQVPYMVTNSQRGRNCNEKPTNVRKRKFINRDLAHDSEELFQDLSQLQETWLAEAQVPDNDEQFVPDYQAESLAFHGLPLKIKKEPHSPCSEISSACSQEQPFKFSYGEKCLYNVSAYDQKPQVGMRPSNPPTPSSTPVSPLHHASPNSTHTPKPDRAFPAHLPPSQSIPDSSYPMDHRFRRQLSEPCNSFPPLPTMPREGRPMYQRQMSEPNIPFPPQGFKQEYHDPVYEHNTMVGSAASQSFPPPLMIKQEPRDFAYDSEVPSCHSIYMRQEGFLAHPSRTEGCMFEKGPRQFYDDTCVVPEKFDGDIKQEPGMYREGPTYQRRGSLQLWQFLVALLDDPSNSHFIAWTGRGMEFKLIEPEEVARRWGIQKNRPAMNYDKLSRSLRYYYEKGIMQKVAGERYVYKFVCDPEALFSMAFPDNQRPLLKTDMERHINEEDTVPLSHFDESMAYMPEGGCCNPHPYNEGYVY
Procedure, shortened: as §1

ERF = biological target: T6, ERF (Homo sapiens, UniProt P50548 1-548); conditions: protein: recombinant; tags: N-terminal GST; dsDNA, one strand shown
T6 sequence: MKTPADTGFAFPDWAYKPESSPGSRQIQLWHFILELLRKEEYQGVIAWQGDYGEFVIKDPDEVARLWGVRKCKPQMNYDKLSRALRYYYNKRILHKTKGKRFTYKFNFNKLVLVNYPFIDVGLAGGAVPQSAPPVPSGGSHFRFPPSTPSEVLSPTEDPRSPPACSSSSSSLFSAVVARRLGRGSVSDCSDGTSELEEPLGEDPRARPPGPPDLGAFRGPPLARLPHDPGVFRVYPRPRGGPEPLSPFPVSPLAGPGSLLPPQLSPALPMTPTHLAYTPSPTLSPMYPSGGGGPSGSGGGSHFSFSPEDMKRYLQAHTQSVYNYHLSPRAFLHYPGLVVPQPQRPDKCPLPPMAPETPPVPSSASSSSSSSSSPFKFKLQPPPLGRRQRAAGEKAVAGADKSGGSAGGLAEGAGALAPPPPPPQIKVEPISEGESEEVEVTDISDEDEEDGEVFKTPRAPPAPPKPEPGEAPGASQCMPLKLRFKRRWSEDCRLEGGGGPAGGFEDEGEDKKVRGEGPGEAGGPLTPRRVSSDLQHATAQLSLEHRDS
Procedure, shortened: as §1

ETV3L = biological target: T7, ETV3L (Homo sapiens, UniProt Q6ZN32 1-361); conditions: protein: recombinant; tags: N-terminal GST; dsDNA, one strand shown
T7 sequence: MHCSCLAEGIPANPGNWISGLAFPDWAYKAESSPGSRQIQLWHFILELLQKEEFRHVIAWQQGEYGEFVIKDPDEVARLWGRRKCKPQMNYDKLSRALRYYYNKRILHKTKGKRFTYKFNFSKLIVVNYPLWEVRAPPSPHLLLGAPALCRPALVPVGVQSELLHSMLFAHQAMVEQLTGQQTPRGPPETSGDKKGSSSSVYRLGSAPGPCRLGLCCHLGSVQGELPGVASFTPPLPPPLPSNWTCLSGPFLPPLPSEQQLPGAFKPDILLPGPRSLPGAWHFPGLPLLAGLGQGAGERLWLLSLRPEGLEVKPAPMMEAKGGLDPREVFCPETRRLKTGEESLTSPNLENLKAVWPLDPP
Procedure, shortened: as §1

ETS2 = biological target: T8, ETS2 (Homo sapiens, UniProt P15036 1-469); conditions: protein: recombinant; tags: N-terminal GST; dsDNA, one strand shown
T8 sequence: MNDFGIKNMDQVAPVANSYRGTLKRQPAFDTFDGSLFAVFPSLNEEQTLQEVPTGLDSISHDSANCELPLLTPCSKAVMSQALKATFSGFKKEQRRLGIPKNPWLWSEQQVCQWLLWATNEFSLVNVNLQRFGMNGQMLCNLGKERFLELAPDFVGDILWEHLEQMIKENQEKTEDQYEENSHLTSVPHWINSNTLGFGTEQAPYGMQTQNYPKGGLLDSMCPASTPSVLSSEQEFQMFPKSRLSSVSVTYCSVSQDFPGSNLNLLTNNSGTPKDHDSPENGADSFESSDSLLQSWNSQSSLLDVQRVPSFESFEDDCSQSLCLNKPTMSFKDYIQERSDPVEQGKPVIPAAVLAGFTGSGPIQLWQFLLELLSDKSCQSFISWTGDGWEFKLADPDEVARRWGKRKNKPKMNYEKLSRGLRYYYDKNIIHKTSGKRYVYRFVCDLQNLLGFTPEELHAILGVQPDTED
Procedure, shortened: as §1

SPDEF = biological target: T9, SPDEF (Homo sapiens, UniProt O95238 1-335); conditions: protein: recombinant; tags: N-terminal GST; dsDNA, one strand shown
T9 sequence: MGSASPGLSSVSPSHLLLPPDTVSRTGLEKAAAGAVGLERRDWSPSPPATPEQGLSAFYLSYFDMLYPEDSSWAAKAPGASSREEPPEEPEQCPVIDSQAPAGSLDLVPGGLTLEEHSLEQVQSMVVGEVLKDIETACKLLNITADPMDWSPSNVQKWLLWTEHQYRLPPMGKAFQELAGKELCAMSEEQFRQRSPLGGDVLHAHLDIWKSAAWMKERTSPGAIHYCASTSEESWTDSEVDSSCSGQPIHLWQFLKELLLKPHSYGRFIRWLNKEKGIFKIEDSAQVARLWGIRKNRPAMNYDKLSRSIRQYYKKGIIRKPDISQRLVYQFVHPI
Procedure, shortened: as §1

ETV7 = biological target: T10, ETV7 (Homo sapiens, UniProt Q9Y603 1-341); conditions: protein: recombinant; tags: N-terminal GST; dsDNA, one strand shown
T10 sequence: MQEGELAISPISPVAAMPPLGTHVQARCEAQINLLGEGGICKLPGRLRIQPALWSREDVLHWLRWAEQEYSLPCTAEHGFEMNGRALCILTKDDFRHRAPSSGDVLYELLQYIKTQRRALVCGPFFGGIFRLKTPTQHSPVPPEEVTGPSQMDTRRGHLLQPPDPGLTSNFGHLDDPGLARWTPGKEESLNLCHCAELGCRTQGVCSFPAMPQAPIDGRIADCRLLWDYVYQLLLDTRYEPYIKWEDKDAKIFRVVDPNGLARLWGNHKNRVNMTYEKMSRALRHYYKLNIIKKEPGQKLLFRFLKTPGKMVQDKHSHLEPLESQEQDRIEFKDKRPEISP
Procedure, shortened: as §1

ELF5 = biological target: T11, ELF5 (Homo sapiens, UniProt Q9UKW6-2 1-255); conditions: protein: recombinant; tags: N-terminal GST; dsDNA, one strand shown
T11 sequence: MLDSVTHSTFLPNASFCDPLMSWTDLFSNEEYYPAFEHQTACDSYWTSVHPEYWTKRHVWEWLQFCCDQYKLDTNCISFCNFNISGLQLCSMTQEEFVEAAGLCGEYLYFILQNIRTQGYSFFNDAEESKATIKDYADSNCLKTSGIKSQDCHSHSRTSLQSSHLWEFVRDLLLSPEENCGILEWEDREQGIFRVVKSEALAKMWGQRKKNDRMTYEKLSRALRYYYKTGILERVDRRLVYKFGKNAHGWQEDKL
Procedure, shortened: as §1

ETV3 = biological target: T12, ETV3 (Homo sapiens, UniProt P41162-2 1-143); conditions: protein: recombinant; tags: N-terminal GST; dsDNA, one strand shown
T12 sequence: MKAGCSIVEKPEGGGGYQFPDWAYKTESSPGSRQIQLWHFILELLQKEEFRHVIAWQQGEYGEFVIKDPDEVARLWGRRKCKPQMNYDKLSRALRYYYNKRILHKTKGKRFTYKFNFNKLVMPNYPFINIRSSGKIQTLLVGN
Procedure, shortened: as §1

ETV6 = ETV6 (Homo sapiens, UniProt P41212 1-452); conditions: protein: recombinant; tags: N-terminal GST; dsDNA, one strand shown
ETV6, sequence (P41212 whole entry): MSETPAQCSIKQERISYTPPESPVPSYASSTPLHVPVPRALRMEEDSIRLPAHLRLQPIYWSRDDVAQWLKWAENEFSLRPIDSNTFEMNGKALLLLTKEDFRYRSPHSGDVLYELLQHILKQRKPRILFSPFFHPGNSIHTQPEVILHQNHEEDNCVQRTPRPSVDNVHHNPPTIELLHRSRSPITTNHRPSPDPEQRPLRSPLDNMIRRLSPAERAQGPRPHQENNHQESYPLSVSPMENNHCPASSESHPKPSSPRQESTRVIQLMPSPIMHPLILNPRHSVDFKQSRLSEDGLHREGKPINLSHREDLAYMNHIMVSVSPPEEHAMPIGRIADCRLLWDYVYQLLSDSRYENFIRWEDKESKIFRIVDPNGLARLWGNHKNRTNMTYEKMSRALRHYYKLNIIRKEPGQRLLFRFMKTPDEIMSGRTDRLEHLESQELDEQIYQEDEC
Procedure, shortened: as §1

In the case of CTGCCG, the binding signal (FEV) is reported as 1.35 fold enrichment (6-mer frequency, TF over GST control), the binding signal (ETV5) is reported as 1.36 fold enrichment (6-mer frequency, TF over GST control) and the binding signal (HSF1) is reported as 1.04 fold enrichment (6-mer frequency, TF over GST control). The binding signal (SPIC) was 1.31 fold enrichment (6-mer frequency, TF over GST control), the binding signal (ELF4) was 1.28 fold enrichment (6-mer frequency, TF over GST control) and the binding signal (ELK4) was 1.24 fold enrichment (6-mer frequency, TF over GST control). For the same sequence, the binding signal (ETV2) was 1.07 fold enrichment (6-mer frequency, TF over GST control), the binding signal (ELF3) was 1.09 fold enrichment (6-mer frequency, TF over GST control) and the binding signal (ETV1) was 1.34 fold enrichment (6-mer frequency, TF over GST control). The binding signal (ERF) was 1.27 fold enrichment (6-mer frequency, TF over GST control), the binding signal (ETV3L) was 1.23 fold enrichment (6-mer frequency, TF over GST control) and the binding signal (ETS2) was 1.32 fold enrichment (6-mer frequency, TF over GST control). For the same sequence, the binding signal (SPDEF) was 1.26 fold enrichment (6-mer frequency, TF over GST control), the binding signal (ETV7) was 1.39 fold enrichment (6-mer frequency, TF over GST control) and the binding signal (ELF5) was 1.33 fold enrichment (6-mer frequency, TF over GST control). For the same sequence, the binding signal (ETV3) was 1.44 fold enrichment (6-mer frequency, TF over GST control) and the binding signal (ETV6) was 1.39 fold enrichment (6-mer frequency, TF over GST control).

Source: paper PMC7862700, “An all-to-all approach to the identification of sequence-specific readers for epigenetic DNA modifications on cytosine”
